Reference: PubChem BioAssay (NCATS)
Records with an inconclusive call do not appear. The source made the active and inactive calls. The call rests on the fitted dose curve; in most records, active means well fitted inhibition curve with a large enough effect; inconclusive means small, poorly fitted or top-dose-only effect; inactive means flat fitted curve, though single readings scatter.
Potency means the concentration at half of the fitted maximal effect.

The compounds below were run on CP335 (assay: qHTS profiling for inhibitors of Plasmodium falciparum proliferation (AID 504749; further: nearly all actives have a fitted effect of over 60% in size;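 on activity, negative = inhibition: 0% = DMSO vehicle and full inhibition = artemisinin control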)). Conditions: P. falciparum in erythrocytes, SYBR Green DNA, 72 h; series mostly up to 28.7 µM; activity, negative = inhibition: at the top concentration.
Method in brief: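 SYBR Green fluorescence of parasite DNA, read after lysis and overnight dark incubation, measured growth over 72 h in erythrocyte culture at 0.3% parasitemia and 2.5% hematocrit. Data normalised to DMSO and 0.29 uM artemisinin, with plate-drift correction.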
`CC1CCC(C(C)C)C(OC(=O)c2ccccc2N)C1` (centres undefined) was tested, and the “activity, negative = inhibition” value was -3.47% (inactive). For `c1csc(C2(N3CCCCC3)CCCCC2)c1`, the “activity, negative = inhibition” value was -1.42% (inactive). For `c1ccc(C2(N3CCCC3)CCCCC2)cc1`, the Potency was 10.7 µM (active). With `CCC1(CC)C(=O)NC(=O)N(C)C1=O` the “activity, negative = inhibition” value was 5.82% (inactive). In the case of `c1cc2c(c(NC3=NCCN3)c1)CCCC2`, the “activity, negative = inhibition” value is reported as -17.4% (inactive). For `CCC1C(C)=NN=C(c2ccc(OC)c(OC)c2)c2cc(OC)c(OC)cc21` (centres undefined), the “activity, negative = inhibition” value was -2.48% (inactive). `CCC(=O)O[C@@](Cc1ccccc1)(c1ccccc1)[C@@H](C)CN(C)C` was tested, and the “activity, negative = inhibition” value was -13.1% [at 12.8 µM] (inactive). For `N#CC(C#N)=Cc1cc(O)c(O)c(O)c1`, the Potency was 6.75 µM (active). In the case of `C=CCC1(C(C)CCC)C(=O)N=C(S)NC1=O` (centres undefined), the “activity, negative = inhibition” value is reported as 11.6% (inactive). For `C[C@H]1CCC[C@H](O)CCCCCc2cc(O)cc(O)c2C(=O)O1`, the “activity, negative = inhibition” value was -23.1% (inactive). `ClC1C(Cl)C(Cl)C(Cl)C(Cl)C1Cl` (centres undefined) was tested, and the “activity, negative = inhibition” value was 6.41% (inactive). In the case of `CCC1(c2ccccc2)C(=O)NC(=O)N(C(=O)c2ccccc2)C1=O` (centres undefined), the “activity, negative = inhibition” value is reported as -0.661% (inactive). In the case of `C=CCN=C=S`, the “activity, negative = inhibition” value is reported as -0.565% (inactive). With `CCOc1ccc2c3c1O[C@H]1[C@@H](O)C=C[C@H]4[C@@H](C2)N(C)CC[C@@]341` the “activity, negative = inhibition” value was -10.3% (inactive). For `Cc1sc2ccccc2c1CC1=NCCN1`, the “activity, negative = inhibition” value was -14.3% (inactive). With `CNC(=O)Oc1ccccc1C(=O)Nc1ccccc1` the “activity, negative = inhibition” value was -18.7% (inactive). In the case of `c1ccc2cc(CC3=NCCN3)ccc2c1`, the “activity, negative = inhibition” value is reported as -0.663% (inactive). `Oc1cc(Cl)c(Cl)cc1Cl` was tested, and the “activity, negative = inhibition” value was 5.01% (inactive). For `CN1[C@@H]2CC[C@H]1CC(OC1c3ccccc3CCc3ccccc31)C2` (some centres undefined), the “activity, negative = inhibition” value was -17.2% [at 12.8 µM] (inactive).
